Article PMC11006913

Key:
Experiment in all cases: PBM; 200 nM protein, PBS
Conditions in all cases: dsDNA, one strand shown
HESX1 [1] = molecular target: HESX1 (Homo sapiens, UniProt Q9UBX0 95-180, R165K)
SHOX [2] = molecular target: SHOX (Homo sapiens, UniProt O15266 103-189)
ALX4 = ALX4 (Homo sapiens, UniProt Q9H161 200-286, Q225E)
ALX1 [3] = molecular target: ALX1 (Homo sapiens, UniProt Q15699 118-204, L144V)
ALX3 [4] = molecular target: ALX3 (Homo sapiens, UniProt O95076 139-225, N203Q)
SHOX [5] = molecular target: SHOX (Homo sapiens, UniProt O15266 103-189, R173C)
SHOX (Homo sapiens, UniProt O15266 103-189, R173C), sequence (O15266 103-189 R173C): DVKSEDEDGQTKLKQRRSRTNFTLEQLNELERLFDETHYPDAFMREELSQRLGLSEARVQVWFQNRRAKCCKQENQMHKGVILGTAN

ALX1 [6] = molecular target: ALX1 (Homo sapiens, UniProt Q15699 118-204, L144R)
ALX1 (Homo sapiens, UniProt Q15699 118-204, L144R), sequence (Q15699 118-204 L144R): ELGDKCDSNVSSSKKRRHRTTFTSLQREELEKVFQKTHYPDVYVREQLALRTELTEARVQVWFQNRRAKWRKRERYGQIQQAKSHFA

ALX3 [7] = molecular target: ALX3 (Homo sapiens, UniProt O95076 139-225)
ALX3 (Homo sapiens, UniProt O95076 139-225), sequence (O95076 139-225): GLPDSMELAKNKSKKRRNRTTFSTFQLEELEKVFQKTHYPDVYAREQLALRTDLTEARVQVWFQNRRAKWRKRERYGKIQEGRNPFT

PROP1 [8] = molecular target: PROP1 (Homo sapiens, UniProt O75360 56-141)
PROP1 (Homo sapiens, UniProt O75360 56-141), sequence (O75360 56-141): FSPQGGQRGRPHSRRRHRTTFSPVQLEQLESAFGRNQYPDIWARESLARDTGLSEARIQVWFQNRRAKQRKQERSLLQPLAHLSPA

HESX1 [9] = molecular target: HESX1 (Homo sapiens, UniProt Q9UBX0 95-180, R109Q)
HESX1 (Homo sapiens, UniProt Q9UBX0 95-180, R109Q), sequence (Q9UBX0 95-180 R109Q): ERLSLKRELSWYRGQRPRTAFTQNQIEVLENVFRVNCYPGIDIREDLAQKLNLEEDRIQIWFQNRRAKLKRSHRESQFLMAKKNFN

PROP1 [10] = molecular target: PROP1 (Homo sapiens, UniProt O75360 56-141, R99H)
PROP1 (Homo sapiens, UniProt O75360 56-141, R99H), sequence (O75360 56-141 R99H): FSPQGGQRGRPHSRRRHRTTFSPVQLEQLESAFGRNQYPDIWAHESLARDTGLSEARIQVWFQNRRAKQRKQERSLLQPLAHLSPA

ALX3 [11] = molecular target: ALX3 (Homo sapiens, UniProt O95076 139-225, L168Q)
ALX3 (Homo sapiens, UniProt O95076 139-225, L168Q), sequence (O95076 139-225 L168Q): as the sequence (O95076 139-225) above, with L30Q counted along it

ALX3 [12] = molecular target: ALX3 (Homo sapiens, UniProt O95076 139-225, L168V)
ALX3 (Homo sapiens, UniProt O95076 139-225, L168V), sequence (O95076 139-225 L168V): as the sequence (O95076 139-225) above, with L30V counted along it

PROP1 [13] = molecular target: PROP1 (Homo sapiens, UniProt O75360 56-141, F88S)
PROP1 (Homo sapiens, UniProt O75360 56-141, F88S), sequence (O75360 56-141 F88S): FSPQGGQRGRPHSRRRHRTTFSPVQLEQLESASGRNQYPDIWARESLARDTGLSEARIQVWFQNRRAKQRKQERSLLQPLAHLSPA

HESX1 [14] = molecular target: HESX1 (Homo sapiens, UniProt Q9UBX0 95-180, F115L)
HESX1 (Homo sapiens, UniProt Q9UBX0 95-180, F115L), sequence (Q9UBX0 95-180 F115L): as the sequence (Q9UBX0 95-180 R109Q) above, with Q15R, F21L counted along it

ALX1 [15] = molecular target: ALX1 (Homo sapiens, UniProt Q15699 118-204)
ALX1 (Homo sapiens, UniProt Q15699 118-204), sequence (Q15699 118-204): as the sequence (Q15699 118-204 L144R) above, with R27L counted along it

ALX3 [16] = molecular target: ALX3 (Homo sapiens, UniProt O95076 139-225, N203S)
ALX3 (Homo sapiens, UniProt O95076 139-225, N203S), sequence (O95076 139-225 N203S): as the sequence (O95076 139-225) above, with N65S counted along it

HESX1 [17] = molecular target: HESX1 (Homo sapiens, UniProt Q9UBX0 95-180)
HESX1 (Homo sapiens, UniProt Q9UBX0 95-180), sequence (Q9UBX0 95-180): as the sequence (Q9UBX0 95-180 R109Q) above, with Q15R counted along it

MSX2 = MSX2 (Homo sapiens, UniProt P35548 130-214, R199I)
MSX2, sequence (P35548 130-214 R199I): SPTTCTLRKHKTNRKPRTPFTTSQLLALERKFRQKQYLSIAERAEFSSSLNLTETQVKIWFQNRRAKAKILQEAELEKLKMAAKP

HESX1 [18] = molecular target: HESX1 (Homo sapiens, UniProt Q9UBX0 95-180, P111T)
HESX1 (Homo sapiens, UniProt Q9UBX0 95-180, P111T), sequence (Q9UBX0 95-180 P111T): as the sequence (Q9UBX0 95-180 R109Q) above, with Q15R, P17T counted along it

ALX1 (Homo sapiens, UniProt Q15699 118-204, L144V), sequence (Q15699 118-204 L144V): as the sequence (Q15699 118-204 L144R) above, with R27V counted along it
SHOX (Homo sapiens, UniProt O15266 103-189), sequence (O15266 103-189): as the sequence (O15266 103-189 R173C) above, with C71R counted along it
ALX3 (Homo sapiens, UniProt O95076 139-225, N203Q), sequence (O95076 139-225 N203Q): as the sequence (O95076 139-225) above, with N65Q counted along it
ALX4, sequence (Q9H161 200-286 Q225E): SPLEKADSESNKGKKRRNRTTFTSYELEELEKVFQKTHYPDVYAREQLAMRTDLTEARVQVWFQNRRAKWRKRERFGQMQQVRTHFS
HESX1 (Homo sapiens, UniProt Q9UBX0 95-180, R165K), sequence (Q9UBX0 95-180 R165K): as the sequence (Q9UBX0 95-180 R109Q) above, with Q15R, R71K counted along it

Sequence	binding signal (HESX1 [1])	binding signal (SHOX [2])	binding signal (ALX4)	binding signal (ALX1 [3])	binding signal (ALX3 [4])	binding signal (SHOX [5])	binding signal (ALX1 [6])	binding signal (ALX3 [7])	binding signal (PROP1 [8])	binding signal (HESX1 [9])	binding signal (PROP1 [10])	binding signal (ALX3 [11])	binding signal (ALX3 [12])	binding signal (PROP1 [13])	binding signal (HESX1 [14])	binding signal (ALX1 [15])	binding signal (ALX3 [16])	binding signal (HESX1 [17])	binding signal (MSX2)	binding signal (HESX1 [18])
ATTAATGA	11.4 upbm affinity estimate (log intensity, higher = more binding, comparable within an allelic series)	11.5 upbm affinity estimate (log intensity, higher = more binding, comparable within an allelic series)	12.8 upbm affinity estimate (log intensity, higher = more binding, comparable within an allelic series)	11.6 upbm affinity estimate (log intensity, higher = more binding, comparable within an allelic series)	8.5 upbm affinity estimate (log intensity, higher = more binding, comparable within an allelic series)	9.51 upbm affinity estimate (log intensity, higher = more binding, comparable within an allelic series)	11.4 upbm affinity estimate (log intensity, higher = more binding, comparable within an allelic series)	12.3 upbm affinity estimate (log intensity, higher = more binding, comparable within an allelic series)	11.2 upbm affinity estimate (log intensity, higher = more binding, comparable within an allelic series)	8.79 upbm affinity estimate (log intensity, higher = more binding, comparable within an allelic series)	10.9 upbm affinity estimate (log intensity, higher = more binding, comparable within an allelic series)	10.3 upbm affinity estimate (log intensity, higher = more binding, comparable within an allelic series)	9.84 upbm affinity estimate (log intensity, higher = more binding, comparable within an allelic series)	7.87 upbm affinity estimate (log intensity, higher = more binding, comparable within an allelic series)	7.87 upbm affinity estimate (log intensity, higher = more binding, comparable within an allelic series)	12.2 upbm affinity estimate (log intensity, higher = more binding, comparable within an allelic series)	8.58 upbm affinity estimate (log intensity, higher = more binding, comparable within an allelic series)			
TAATTACA	12.5 upbm affinity estimate (log intensity, higher = more binding, comparable within an allelic series)	12.1 upbm affinity estimate (log intensity, higher = more binding, comparable within an allelic series)	13.5 upbm affinity estimate (log intensity, higher = more binding, comparable within an allelic series)	11.9 upbm affinity estimate (log intensity, higher = more binding, comparable within an allelic series)	8.51 upbm affinity estimate (log intensity, higher = more binding, comparable within an allelic series)	9.87 upbm affinity estimate (log intensity, higher = more binding, comparable within an allelic series)	11.5 upbm affinity estimate (log intensity, higher = more binding, comparable within an allelic series)	12.7 upbm affinity estimate (log intensity, higher = more binding, comparable within an allelic series)	11.8 upbm affinity estimate (log intensity, higher = more binding, comparable within an allelic series)	9.27 upbm affinity estimate (log intensity, higher = more binding, comparable within an allelic series)	11.5 upbm affinity estimate (log intensity, higher = more binding, comparable within an allelic series)	10.8 upbm affinity estimate (log intensity, higher = more binding, comparable within an allelic series)	10.3 upbm affinity estimate (log intensity, higher = more binding, comparable within an allelic series)	7.98 upbm affinity estimate (log intensity, higher = more binding, comparable within an allelic series)	7.89 upbm affinity estimate (log intensity, higher = more binding, comparable within an allelic series)	12.5 upbm affinity estimate (log intensity, higher = more binding, comparable within an allelic series)	8.62 upbm affinity estimate (log intensity, higher = more binding, comparable within an allelic series)	12.6 upbm affinity estimate (log intensity, higher = more binding, comparable within an allelic series)	13.1 upbm affinity estimate (log intensity, higher = more binding, comparable within an allelic series)	11.1 upbm affinity estimate (log intensity, higher = more binding, comparable within an allelic series)
TTAATTAA	13.7 upbm affinity estimate (log intensity, higher = more binding, comparable within an allelic series)	13.3 upbm affinity estimate (log intensity, higher = more binding, comparable within an allelic series)	14.7 upbm affinity estimate (log intensity, higher = more binding, comparable within an allelic series)	12.3 upbm affinity estimate (log intensity, higher = more binding, comparable within an allelic series)	8.75 upbm affinity estimate (log intensity, higher = more binding, comparable within an allelic series)	11.2 upbm affinity estimate (log intensity, higher = more binding, comparable within an allelic series)	11.9 upbm affinity estimate (log intensity, higher = more binding, comparable within an allelic series)	13 upbm affinity estimate (log intensity, higher = more binding, comparable within an allelic series)	12.3 upbm affinity estimate (log intensity, higher = more binding, comparable within an allelic series)	11.2 upbm affinity estimate (log intensity, higher = more binding, comparable within an allelic series)	12.4 upbm affinity estimate (log intensity, higher = more binding, comparable within an allelic series)	11.7 upbm affinity estimate (log intensity, higher = more binding, comparable within an allelic series)	11.6 upbm affinity estimate (log intensity, higher = more binding, comparable within an allelic series)	8.42 upbm affinity estimate (log intensity, higher = more binding, comparable within an allelic series)	8.85 upbm affinity estimate (log intensity, higher = more binding, comparable within an allelic series)	12.9 upbm affinity estimate (log intensity, higher = more binding, comparable within an allelic series)	8.98 upbm affinity estimate (log intensity, higher = more binding, comparable within an allelic series)	13.6 upbm affinity estimate (log intensity, higher = more binding, comparable within an allelic series)	13.1 upbm affinity estimate (log intensity, higher = more binding, comparable within an allelic series)	12.6 upbm affinity estimate (log intensity, higher = more binding, comparable within an allelic series)
AATTAATG	12.1 upbm affinity estimate (log intensity, higher = more binding, comparable within an allelic series)	11.8 upbm affinity estimate (log intensity, higher = more binding, comparable within an allelic series)	13.4 upbm affinity estimate (log intensity, higher = more binding, comparable within an allelic series)	11.9 upbm affinity estimate (log intensity, higher = more binding, comparable within an allelic series)	8.41 upbm affinity estimate (log intensity, higher = more binding, comparable within an allelic series)	9.48 upbm affinity estimate (log intensity, higher = more binding, comparable within an allelic series)	11.5 upbm affinity estimate (log intensity, higher = more binding, comparable within an allelic series)	12.6 upbm affinity estimate (log intensity, higher = more binding, comparable within an allelic series)	11.4 upbm affinity estimate (log intensity, higher = more binding, comparable within an allelic series)	9.35 upbm affinity estimate (log intensity, higher = more binding, comparable within an allelic series)	11.3 upbm affinity estimate (log intensity, higher = more binding, comparable within an allelic series)	10.7 upbm affinity estimate (log intensity, higher = more binding, comparable within an allelic series)	10.3 upbm affinity estimate (log intensity, higher = more binding, comparable within an allelic series)	7.86 upbm affinity estimate (log intensity, higher = more binding, comparable within an allelic series)	7.83 upbm affinity estimate (log intensity, higher = more binding, comparable within an allelic series)	12.5 upbm affinity estimate (log intensity, higher = more binding, comparable within an allelic series)	8.55 upbm affinity estimate (log intensity, higher = more binding, comparable within an allelic series)	12.1 upbm affinity estimate (log intensity, higher = more binding, comparable within an allelic series)	12.5 upbm affinity estimate (log intensity, higher = more binding, comparable within an allelic series)	10.7 upbm affinity estimate (log intensity, higher = more binding, comparable within an allelic series)
ATTAATTA	14 upbm affinity estimate (log intensity, higher = more binding, comparable within an allelic series)	13.3 upbm affinity estimate (log intensity, higher = more binding, comparable within an allelic series)	14.6 upbm affinity estimate (log intensity, higher = more binding, comparable within an allelic series)	12.5 upbm affinity estimate (log intensity, higher = more binding, comparable within an allelic series)	8.67 upbm affinity estimate (log intensity, higher = more binding, comparable within an allelic series)	10.8 upbm affinity estimate (log intensity, higher = more binding, comparable within an allelic series)	12.1 upbm affinity estimate (log intensity, higher = more binding, comparable within an allelic series)	13.2 upbm affinity estimate (log intensity, higher = more binding, comparable within an allelic series)	12.3 upbm affinity estimate (log intensity, higher = more binding, comparable within an allelic series)	11 upbm affinity estimate (log intensity, higher = more binding, comparable within an allelic series)	12.5 upbm affinity estimate (log intensity, higher = more binding, comparable within an allelic series)	11.6 upbm affinity estimate (log intensity, higher = more binding, comparable within an allelic series)	11.5 upbm affinity estimate (log intensity, higher = more binding, comparable within an allelic series)	8.37 upbm affinity estimate (log intensity, higher = more binding, comparable within an allelic series)	8.72 upbm affinity estimate (log intensity, higher = more binding, comparable within an allelic series)	13.2 upbm affinity estimate (log intensity, higher = more binding, comparable within an allelic series)	8.88 upbm affinity estimate (log intensity, higher = more binding, comparable within an allelic series)	13.8 upbm affinity estimate (log intensity, higher = more binding, comparable within an allelic series)	13.4 upbm affinity estimate (log intensity, higher = more binding, comparable within an allelic series)	12.5 upbm affinity estimate (log intensity, higher = more binding, comparable within an allelic series)
